Experiment [1] is described as follows: Nuclear factor erythroid 2-related factor 2/antioxidant responsive element (Nrf2/ARE) small molecule agonists: qHTS cell viability counter screen in human keratinocytes (AID 1919968; active means well fitted curve in the direction sought with a large enough effect in the repeat runs; an effect the other way counts as inactive or inconclusive; further: nearly all actives have a fitted effect of over 55% in size; further: potency means the concentration at half of the fitted maximal effect). The method in brief:
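Cells of the KeratinoSens line were plated at 1,500 per well and left for 5 h before compound transfer from DMSO stocks. After a 23 h incubation (37 C, 5% CO2), CellTiter-Fluor was added. Signal was taken as fluorescence intensity 1 h later.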

Experiment [2] can be described thus: Nuclear factor erythroid 2-related factor 2/antioxidant responsive element (Nrf2/ARE) small molecule agonists: luciferase reporter gene qHTS assay in human keratinocytes (AID 1919969). Further: nearly all actives have a fitted effect of over 35% in size.
Experiment [3] addresses Gonadotropin-releasing hormone receptor (Homo sapiens) (UniProt P30968). Nature of the experiment: Human gonadotropin-releasing hormone receptor (GnRHR) small molecule agonists, calcium flux assay in GnRHR-HEK293 cells (AID 1920063). Further: nearly all actives have a fitted effect of over 35% in size. Further: potency means the concentration at half of the fitted maximal effect. The method in brief:
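Compounds dissolved in DMSO are pin-transferred onto dye-loaded GnRHR-HEK293 cells, which were seeded 18 h before at 37 C/5% CO2. Calcium signal is read as fluorescence intensity at 1 s intervals for 3 min.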

Experiment [4] concerns the target KiSS-1 receptor (Homo sapiens) (UniProt Q969F8). Description: Human kisspeptin (KISS1R) small molecule agonists, calcium flux assay in KISS1R-HEK293 cells (AID 1920064; active means well fitted curve in the direction sought with a large enough effect in the repeat runs; an effect the other way counts as inactive or inconclusive). The method in brief:
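Cell line: HEK293, stable human KISS1R. Dye loading 1 h at 37 C after 18 h culture. Read: kinetic fluorescence, 480/540 nm, 3 min at 1 s intervals.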

The nature of experiment [5]: G protein-coupled receptor (GPCR) small molecule agonists, calcium flux assay: HEK293 wild type cell line counter screen (AID 1920065). In a few lines: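 Tox21 10K compounds, 15 concentrations each in triplicate, pin-transferred in DMSO onto dye-loaded cells; kinetic read at 480/540 nm for 3 min, 1 s intervals.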
A short description of experiment [6]: p53 small molecule agonists, cell-based qHTS assay with human liver microsomes (AID 1963577).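 Further: p53 response element beta-lactamase reporter cells with liver microsomes plus NADPH.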 In a few lines:
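p53RE-bla cells; 5 h settle, 37 C/5% CO2; cpd + HLM 0.5 mg/mL + NADPH 0.5 mg/mL (final); 16 h 37 C; LiveBLAzer 2 h RT dark; fluorescence readout.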

A short description of experiment [7]: p53 small molecule agonists, cell-based qHTS assay with rat liver microsomes (AID 1963578). The method in brief:
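Rat liver microsome activation: microsomes 0.5 mg/mL, NADPH 0.5 mg/mL final; p53RE-bla cells, 16 h 37 C; LiveBLAzer readout, 2 h RT dark.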

Experiment [8] in a line: p53 small molecule agonists, cell-based qHTS assay with rat liver microsomes: qHTS cell viability counter screen (AID 1963580). Further: nearly all actives have a fitted effect of over 45% in size. In a few lines: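 Cytotoxicity counter screen: intracellular ATP read by CellTiter-Glo luminescence in the p53 reporter wells. HCT-116 p53RE-bla cells were treated for 16 h at 37 C alongside rat liver microsomes and NADPH, each 0.5 mg/mL final.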

Experiment [9] in a line: p53 small molecule agonists, cell-based qHTS assay: qHTS cell viability counter screen (AID 1963581). Further: nearly all actives have a fitted effect of over 45% in size. In a few lines:
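ATP content measured by luminescence in HCT-116 p53RE-bla cells treated 16 h at 37 C, same wells as the reporter screen.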

A short description of experiment [10]: p53 small molecule agonists, cell-based qHTS assay (AID 1963582; active means well fitted activation curve with a large enough effect in the signal ratio in the repeat runs, not every such curve was filed as active; the % refers to the signal ratio). The method in brief:
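16 h compound exposure (37 C) of p53 response element–bla cells, preceded by 5 h recovery at 37 C/5% CO2; read-out via LiveBLAzer B/G FRET substrate, 2 h RT, fluorescence intensity.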

For experiment [11], the target named is 5-hydroxytryptamine receptor 2A (Homo sapiens) (UniProt P28223). Nature of the experiment: 5-hydroxytryptamine receptor 2A (HTR2A) small molecule antagonists, cell-based qHTS assay (AID 1963586). Further: nearly all actives have a fitted effect of over 45% in size. In a few lines:
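CHO cells stably expressing human HTR2A were plated for 18 h at 37 C, then loaded with calcium dye for 1 h. Compounds were preincubated 5 min at room temperature before DOI (4 nM solution) was added. Kinetic fluorescence was read for 3 min.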

Experiment [12] has the same target. Description: 5-hydroxytryptamine receptor 2A (HTR2A) small molecule agonists, cell-based qHTS assay (AID 1963587). Further: nearly all actives have a fitted effect of over 30% in size. Further: potency means the concentration at half of the fitted maximal effect. The method in brief: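 Kinetic calcium-flux fluorescence (2 min, 1 sec intervals) after compound addition in agonist mode. HTR2A-CHO cells were cultured 18 h, then dye-loaded 1 h at 37 C.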
For experiment [13], the target named is Muscarinic acetylcholine receptor M1 (Homo sapiens) (UniProt P11229). Nature of the experiment: Cholinergic receptor muscarinic 1 (CHRM1) small molecule antagonists, cell-based qHTS assay (AID 1963588). Further: nearly all actives have a fitted effect of over 40% in size. Further: potency means the concentration at half of the fitted maximal effect. The method in brief:
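Compounds were tested at 15 concentrations in three independent runs. Dye-loaded CHRM1-CHO cells were exposed 5 min at room temperature before stimulation by acetylcholine added at 50nM. Intracellular calcium was read kinetically on FDSS for 3 min.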

For experiment [14] the target is unchanged. Nature of the experiment: Cholinergic receptor muscarinic 1 (CHRM1) small molecule agonists, cell-based qHTS assay (AID 1963589). Further: nearly all actives have a fitted effect of over 35% in size. In a few lines:
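Homogeneous fluorescence calcium flux, agonist mode. Human M1-expressing CHO cells; compound dosed at 15 concentrations, three independent runs; signal sampled every 1 sec.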

A short description of experiment [15]: cAMP Responsive Elements (CRE) small molecule agonists, cell-based qHTS assay (AID 1963590). In a few lines:
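HEK 293T cells stably bearing CRE-bla were plated at 2,000 cells per well and rested 18 h. Compounds, positive controls or DMSO were added for 3 h at 37 C. LiveBLAzer B/G substrate was then loaded for 2 h at room temperature.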

The nature of experiment [16]: cAMP Responsive Elements (CRE) small molecule antagonists, cell-based qHTS assay (AID 1963591; active means well fitted inhibition curve with a large enough effect in the signal ratio in the repeat runs, not every such curve was filed as active; the % refers to the signal ratio). The method in brief:
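First, CRE-bla HEK293T cells settled 18 h at 37 C. Next, compound and 0.25 uM final NKH477 were applied for 3 h. Last, LiveBLAzer B/G substrate was loaded for 2 h at room temperature.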

Experiment [17] has as its target Beta-2 adrenergic receptor (Homo sapiens) (UniProt P07550). Description: Adrenergic beta2 receptor (ADRB2) small molecule antagonists, cell-based qHTS assay (AID 1963592). Further: series mostly up to about 92 µM; nearly all actives have a fitted effect of over 50% in size. The method in brief:
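Assay format: CHO-ADRB2 cells, 18-20hr seeding at 37C/5% CO2, then compound plus 1nM isoproterenol agonist mix for 0.5hr RT. Homogeneous time-resolved fluorescence cAMP detection after 1hr, expressed as 665/615 nm ratio.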

Experiment [18] deals with D(2) dopamine receptor (Homo sapiens) (UniProt P14416). Nature of the experiment: Dopamine D2 receptor (DRD2) small molecule agonists, cell-based qHTS assay (AID 1963594). Further: nearly all actives have a fitted effect of over 35% in size. The method in brief:
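cAMP accumulation in DRD2-HEK293 cells measured by HTRF after 1 h detection; compounds added 10 min before NKH477 (200nM […]) forskolin-analogue stimulation, 30 min at room temperature, with Ro20-1724 present at 0.1 mM final.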

The target is the same in experiment [19]. Description: Dopamine D2 receptor (DRD2) small molecule antagonists, cell-based qHTS assay (AID 1963595; active means well fitted inhibition curve with a large enough effect in the signal ratio in the repeat runs, with a control signal flat; the % refers to the signal ratio; further: potency means the concentration at half of the fitted maximal effect). The method in brief: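 Stable D2 receptor HEK293 line, 24 h after seeding. Compound preincubated 10 min, then quinpirole (12 nM) with forskolin analogue NKH477 (200 nM), 30 min, room temperature. Detection by time-resolved FRET of cAMP.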
Experiment [20] in a line: p53 small molecule agonists, cell-based qHTS assay with human liver microsomes: qHTS cell viability counter screen (AID 1963579). Further: nearly all actives have a fitted effect of over 45% in size. Further: potency means the concentration at half of the fitted maximal effect. The method in brief:
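Luminescent CellTiter-Glo read-out, 30 min at room temperature, gauged cytotoxicity in p53RE-bla cells exposed 16 h at 37 C to DMSO-dissolved compounds with metabolic activation by human liver microsomes and NADPH, each 0.5 mg/mL final.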

The results in this text go back to PubChem BioAssay (Tox21).

Records with an inconclusive call do not appear. Active and inactive are the calls of the source. Unless noted, the call rests on the fitted dose curve.

5-hydroxytryptamine receptor 2A (Homo sapiens), sequence (P28223 whole entry, looked up): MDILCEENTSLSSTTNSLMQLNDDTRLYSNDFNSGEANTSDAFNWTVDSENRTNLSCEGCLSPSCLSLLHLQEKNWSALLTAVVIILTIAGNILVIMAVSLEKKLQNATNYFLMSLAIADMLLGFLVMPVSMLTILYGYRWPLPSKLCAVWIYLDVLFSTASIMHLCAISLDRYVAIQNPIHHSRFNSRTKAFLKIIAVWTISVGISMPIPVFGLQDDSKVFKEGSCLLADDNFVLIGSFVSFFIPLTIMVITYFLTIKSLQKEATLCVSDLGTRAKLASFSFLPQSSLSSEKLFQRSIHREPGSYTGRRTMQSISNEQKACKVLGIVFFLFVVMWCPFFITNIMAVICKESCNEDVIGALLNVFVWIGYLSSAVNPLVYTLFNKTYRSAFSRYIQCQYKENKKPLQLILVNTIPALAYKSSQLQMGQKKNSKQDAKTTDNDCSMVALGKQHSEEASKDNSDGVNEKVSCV
KiSS-1 receptor (Homo sapiens), sequence (Q969F8 whole entry, looked up): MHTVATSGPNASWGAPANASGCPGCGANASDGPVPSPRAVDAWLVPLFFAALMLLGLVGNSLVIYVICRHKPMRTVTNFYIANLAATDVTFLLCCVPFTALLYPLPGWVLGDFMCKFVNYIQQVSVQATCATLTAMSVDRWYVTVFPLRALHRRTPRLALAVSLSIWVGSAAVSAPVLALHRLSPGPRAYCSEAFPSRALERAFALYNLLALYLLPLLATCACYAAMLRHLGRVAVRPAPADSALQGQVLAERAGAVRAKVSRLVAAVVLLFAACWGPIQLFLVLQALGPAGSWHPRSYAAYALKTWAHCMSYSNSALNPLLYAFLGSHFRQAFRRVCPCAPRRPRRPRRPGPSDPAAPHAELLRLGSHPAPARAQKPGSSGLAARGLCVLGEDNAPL
Gonadotropin-releasing hormone receptor (Homo sapiens), sequence (P30968 whole entry, looked up): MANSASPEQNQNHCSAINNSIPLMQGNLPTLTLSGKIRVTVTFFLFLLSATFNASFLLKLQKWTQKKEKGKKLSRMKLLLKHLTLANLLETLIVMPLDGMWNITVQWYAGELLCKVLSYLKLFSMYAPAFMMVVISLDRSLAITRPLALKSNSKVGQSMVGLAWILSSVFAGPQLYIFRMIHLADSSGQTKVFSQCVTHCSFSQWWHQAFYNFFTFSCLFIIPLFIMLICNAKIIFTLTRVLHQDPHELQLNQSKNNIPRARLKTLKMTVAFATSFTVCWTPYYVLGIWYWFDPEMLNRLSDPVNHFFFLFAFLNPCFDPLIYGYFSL
D(2) dopamine receptor (Homo sapiens), sequence (P14416 whole entry, looked up): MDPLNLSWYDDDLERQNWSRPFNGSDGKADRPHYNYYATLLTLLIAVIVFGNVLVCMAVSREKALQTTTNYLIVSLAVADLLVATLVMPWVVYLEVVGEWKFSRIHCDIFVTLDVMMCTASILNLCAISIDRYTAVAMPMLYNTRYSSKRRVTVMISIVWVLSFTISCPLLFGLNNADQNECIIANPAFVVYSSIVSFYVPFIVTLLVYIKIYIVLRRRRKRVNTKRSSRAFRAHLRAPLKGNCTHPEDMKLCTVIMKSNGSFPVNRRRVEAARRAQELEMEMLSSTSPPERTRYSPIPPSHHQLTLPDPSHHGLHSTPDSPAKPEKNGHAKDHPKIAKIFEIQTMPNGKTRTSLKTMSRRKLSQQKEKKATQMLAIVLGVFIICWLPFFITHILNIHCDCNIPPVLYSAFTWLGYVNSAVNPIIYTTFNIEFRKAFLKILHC
Beta-2 adrenergic receptor (Homo sapiens), sequence (P07550 whole entry, looked up): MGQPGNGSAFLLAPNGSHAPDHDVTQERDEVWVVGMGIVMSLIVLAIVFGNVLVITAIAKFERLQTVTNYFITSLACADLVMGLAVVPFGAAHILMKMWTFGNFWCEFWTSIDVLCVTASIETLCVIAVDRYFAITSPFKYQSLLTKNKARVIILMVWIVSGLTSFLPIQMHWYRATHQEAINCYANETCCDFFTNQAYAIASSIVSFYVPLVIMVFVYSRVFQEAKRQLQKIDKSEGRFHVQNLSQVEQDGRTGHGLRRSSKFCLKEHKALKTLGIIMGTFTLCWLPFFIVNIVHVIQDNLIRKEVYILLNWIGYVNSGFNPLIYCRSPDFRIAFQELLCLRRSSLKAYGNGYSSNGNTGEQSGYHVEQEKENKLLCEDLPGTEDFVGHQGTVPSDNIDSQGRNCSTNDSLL
Muscarinic acetylcholine receptor M1 (Homo sapiens), sequence (P11229 whole entry, looked up): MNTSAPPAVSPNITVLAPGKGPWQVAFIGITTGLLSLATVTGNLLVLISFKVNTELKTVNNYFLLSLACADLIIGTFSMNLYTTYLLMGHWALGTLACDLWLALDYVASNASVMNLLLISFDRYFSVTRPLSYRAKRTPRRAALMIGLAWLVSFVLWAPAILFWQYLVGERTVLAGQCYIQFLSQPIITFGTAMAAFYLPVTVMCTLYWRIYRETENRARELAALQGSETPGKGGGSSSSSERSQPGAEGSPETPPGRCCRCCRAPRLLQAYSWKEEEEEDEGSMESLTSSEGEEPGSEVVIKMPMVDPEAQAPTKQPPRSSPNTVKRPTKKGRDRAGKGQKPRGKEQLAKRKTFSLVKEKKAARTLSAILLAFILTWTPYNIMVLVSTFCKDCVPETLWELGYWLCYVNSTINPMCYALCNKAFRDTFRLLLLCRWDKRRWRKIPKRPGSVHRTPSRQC

On to `Cc1c(Cn2ccnc2)c2ccccc2n1CCC(=O)O`, for which the Potency result in experiment [1], in [2], in experiment [3], in experiment [6], in experiment [7] and in experiment [8] was “inactive” throughout. Also, the Potency result in [9], in experiment [10], in [11], in experiment [12], in experiment [13] and in [14] was “inactive” each time. Moreover, the Potency result in experiment [15], in [16], in experiment [17], in experiment [18] and in experiment [19] was “inactive” throughout. Moreover, the result in experiment [4] and in experiment [5] was inactive.

As for `O=C(O)CCCC[P+](c1ccccc1)(c1ccccc1)c1ccccc1`, the Potency entry in [1], in [2], in experiment [3], in experiment [6], in experiment [7] and in experiment [8] was “inactive” throughout. Also, the Potency entry in [9], in [10], in experiment [11], in [12], in experiment [13] and in experiment [14] was “inactive” each time. The Potency result in [15], in experiment [16], in [17] and in [18] was “inactive” throughout. Also, the outcome in [4] and in [5] was inactive.

`CCCCCCCC[N+](CCCCCCCC)(CCCCCCCC)CCCCCCCC`: the figures for the Potency in experiment [1], in experiment [20] and in experiment [19] were 8.62 µM (active), 18.2 µM (active) and 24.3 µM (active), respectively. Moreover, the Potency entry in experiment [2], in experiment [3], in experiment [6], in experiment [7], in [12] and in experiment [13] was “inactive” throughout. Also, the Potency entry in experiment [14], in experiment [17] and in [18] was “inactive” each time. Moreover, the outcome in experiment [4] and in experiment [5] was inactive.

For the compound `Nc1ncnc(Nc2ccccc2)n1`, the Potency entry in experiment [1], in experiment [2], in experiment [3], in experiment [6], in [7] and in [8] was “inactive” in each case. Besides, the Potency result in experiment [9], in experiment [10], in experiment [11], in experiment [12], in [13] and in experiment [14] was “inactive” throughout. Further, the Potency entry in experiment [15], in experiment [16], in experiment [17], in [18] and in [19] was “inactive” each time. In addition, the outcome in experiment [4] and in experiment [5] was inactive.

Regarding `CCCCCCCCCCCCN(CCO)CCO`, the Potency in [1] was 30.5 µM (active); in experiment [3] it was 30.8 µM (active); in experiment [20], 45.6 µM (active); in experiment [12], 48.8 µM (active); in experiment [13], 11.8 µM (active). Also, the Potency entry in experiment [2], in experiment [6], in [7], in [14], in experiment [17] and in [18] was “inactive” in each case. Moreover, in experiment [19], the Potency entry is “inactive”. Besides, the result in [4] and in experiment [5] was inactive.

`Nc1ncnc2c1ncn2[C@H]1CC[C@@H](CO)O1`: the Potency entry in experiment [1], in experiment [2], in experiment [3], in [6], in experiment [7] and in experiment [8] was “inactive” throughout. Further, the Potency entry in [9], in experiment [10], in [11], in experiment [12], in experiment [13] and in experiment [14] was “inactive” throughout. Moreover, the Potency result in experiment [15], in [17], in experiment [18] and in [19] was “inactive” throughout. Further, the outcome in experiment [4] and in experiment [5] was inactive.

`CC(CC1c2ccccc2CCc2ccccc21)CN(C)C` (stereo unspecified): the Potency entry in experiment [1], in experiment [2], in experiment [3], in [6], in experiment [7] and in [20] was “inactive” throughout. Moreover, the Potency result in [12], in [14], in experiment [15], in [16], in experiment [17] and in experiment [18] was “inactive” each time. Besides, the result in experiment [4] and in experiment [5] was inactive. Also, the Potency in experiment [13] is 0.0365 µM (active).

For `Nc1ccc(C(=O)N2CC3CC(CN(Cc4ccccc4)C3)C2)cc1`, the Potency entry in experiment [1], in [2], in [3], in [6], in experiment [7] and in [20] was “inactive” in each case. Moreover, the Potency result in [11], in [12], in experiment [17], in [18] and in [19] was “inactive” in each case. The result in experiment [4] and in experiment [5] was inactive. In addition, the Potency in experiment [13] was 1.83 µM (active).
